In the library only some 1.5% were active in any assay of this set; here they are far more common.
miR122 inh: miR-122 Renilla sensor signal increase in Huh7, primary screen, miR-122 inhibitor project, cell-based, single point, plate reader | Huh7 miR-122 Renilla luciferase sensor, 48 h; neutral wells = 0, positive control = 100 | activation (reporter increase), % at 12.5 µM | actives 0.3% (n = 340,000);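 active = mean replicate activation score at least 90 and every replicate individually at or above 90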;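 note: higher luciferase means less miR-122 activity so hits act as miR-122 inhibitors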
RAD52 inh: RAD52 DNA annealing inhibitors, primary screen, biochemical, FRET, single point, set 2; recombinant RAD52 DNA annealing, FRET fluorescence; inhibition, % at 18.7 µM; actives 0.46% (n = 360,000);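 active = every replicate showing at least 50% inhibition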
NSD2 inh: NSD2 histone methyltransferase inhibitors, primary screen, biochemical, AlphaScreen, single concentration, set 2; Histone-lysine N-methyltransferase NSD2 (Homo sapiens), O96028; NSD2 peptide methylation, 120 min; inhibition, % at 12.5 µM; actives 0.54% (n = 310,000); in the data active = inhibition above about 50%
Target sequence (O96028 whole entry, looked up): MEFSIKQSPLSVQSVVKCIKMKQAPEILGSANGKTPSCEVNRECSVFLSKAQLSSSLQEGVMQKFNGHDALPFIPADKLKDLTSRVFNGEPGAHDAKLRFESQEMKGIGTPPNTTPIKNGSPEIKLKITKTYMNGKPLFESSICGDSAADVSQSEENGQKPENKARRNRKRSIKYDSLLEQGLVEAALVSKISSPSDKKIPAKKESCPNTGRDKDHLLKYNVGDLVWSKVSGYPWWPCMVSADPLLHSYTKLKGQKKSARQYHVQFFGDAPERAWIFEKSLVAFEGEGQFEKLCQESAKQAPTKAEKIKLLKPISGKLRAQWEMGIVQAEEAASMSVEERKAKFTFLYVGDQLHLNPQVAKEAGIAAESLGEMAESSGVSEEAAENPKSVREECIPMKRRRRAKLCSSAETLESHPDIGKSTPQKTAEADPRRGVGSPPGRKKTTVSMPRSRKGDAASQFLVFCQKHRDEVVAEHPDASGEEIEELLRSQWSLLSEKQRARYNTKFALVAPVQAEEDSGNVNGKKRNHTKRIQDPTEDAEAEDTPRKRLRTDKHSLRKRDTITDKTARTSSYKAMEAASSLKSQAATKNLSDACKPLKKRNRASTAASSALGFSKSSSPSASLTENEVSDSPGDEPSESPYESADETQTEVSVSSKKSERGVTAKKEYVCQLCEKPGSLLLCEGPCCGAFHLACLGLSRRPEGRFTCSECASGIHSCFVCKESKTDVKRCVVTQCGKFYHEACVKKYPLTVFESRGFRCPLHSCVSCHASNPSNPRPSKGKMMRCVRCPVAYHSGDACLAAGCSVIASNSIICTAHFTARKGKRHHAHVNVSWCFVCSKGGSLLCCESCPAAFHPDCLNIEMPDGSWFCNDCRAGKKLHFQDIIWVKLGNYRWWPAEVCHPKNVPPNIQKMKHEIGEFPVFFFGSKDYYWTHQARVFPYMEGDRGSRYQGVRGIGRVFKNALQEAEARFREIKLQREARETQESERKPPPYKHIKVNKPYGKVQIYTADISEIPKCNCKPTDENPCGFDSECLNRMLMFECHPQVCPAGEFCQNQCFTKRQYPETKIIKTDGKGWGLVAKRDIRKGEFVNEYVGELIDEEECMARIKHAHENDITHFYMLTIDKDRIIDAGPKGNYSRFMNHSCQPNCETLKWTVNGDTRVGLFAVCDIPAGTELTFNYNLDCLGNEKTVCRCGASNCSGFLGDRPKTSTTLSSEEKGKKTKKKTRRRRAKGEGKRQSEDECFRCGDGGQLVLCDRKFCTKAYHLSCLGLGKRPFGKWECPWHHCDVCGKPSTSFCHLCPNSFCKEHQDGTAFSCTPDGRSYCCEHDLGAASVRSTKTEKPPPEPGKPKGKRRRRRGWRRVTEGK
MLL AF4-AF9 inh: inhibitors of AF4 peptide binding to AF9, primary screen, biochemical, AlphaScreen, biotin-AF4 peptide, FLAG-AF9, single point; Protein AF-9 (Homo sapiens), P42568; inhibition, % at 10 µM; actives 0.47% (n = 350,000); AID 651704, 2012;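 active = every replicate reaching a set inhibition limit, whatever the replicate mean, cut at about 25% in these data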;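 note: 0% = plate neutral control median and 100% = total signal loss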
Casp6 inh: human caspase-6 inhibitors, primary screen, biochemical, VEID-R110 fluorescence, single point, set 2; P55212; purified caspase-6, Z-VEID-R110 cleavage fluorescence; inhibition, % at 12.5 µM; actives 0.53% (n = 350,000); AID 686996, 2013;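 active = mean inhibition across replicates at least about 35%, with every replicate also reaching that limit, limit read from the data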;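 note: 0% = median of neutral control wells and 100% = no fluorescence left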
AlphaScreen art: AlphaScreen signal interference with preloaded methylated product, dose response, artefact control for NSD2 inhibitor project, biochemical, cherry-picked samples; shares compounds with NSD2 inh; AlphaScreen artifact counterscreen, preloaded methylated H4 peptide; AC35, µM (series often up to 10 µM), for inactives: top-dose activity change, negative = signal loss; actives 9.4% (n = 1,500); call rule not given here
Starred values were filed as active, the others as inactive; ? = inconclusive; . = not tested or not shown; [ ] = dose if it differs, or a comment.

SMILES	miR122 inh	RAD52 inh	NSD2 inh	MLL AF4-AF9 inh	Casp6 inh	AlphaScreen art
O=C(COc1ccc(S(=O)(=O)N2CCCC2)cc1)Nc1ccc(F)cc1	1	-12	68*	1	3	2%
CCN(CC)c1ccc2nc3ccccc3[n+](CC)c2c1	.	.	29	.	.	.
COCCNC(=O)c1cc2c(c(-c3cccc(-c4ccc(C#N)cc4)c3)n1)[C@H](CCO)N(C(=O)CC1CC1)C2	.	-8	.	1	9	.
C[C@@H]1CN([C@@H](C)CO)C(=O)c2cc(NC(=O)c3ccccc3)ccc2O[C@@H](C)CCCCO[C@H]1CN(C)C(=O)NC1CCCCC1	-5[16.7 µM]	.	.	.	.	.
O=C(Cc1ccccc1)NC1(O)C(=O)c2ccccc2C1=O	-3	8	101*	-3	25	2%
Cc1ccc(C)c(-n2c3nc(=O)[nH]c(=O)c-3cc3cc([N+](=O)[O-])ccc32)c1	14	-22	60*	-16	50*	-8%
O=C(CSCC(=O)N1CCOCC1)Nc1nc(-c2ccccc2)cs1	1	-5	53*	5	0	2%
O=C(NC[C@@H]1CC[C@H]2[C@H](CN2Cc2cccc(Cl)c2)O1)C1CCC1	.	2	.	-3	-2	.
COc1ccc2nc3cccc(OC)c3nc2c1	4	-12	101*	2	50*	-1%
CCN(CC)CCCN(Cc1cc2cc3c(cc2[nH]c1=O)OCCO3)C(=O)Nc1ccccc1	-4	.	93*	.	.	2%
Cc1ccc(Cl)cc1NC(=O)C1CCCC1	.	.	1	.	.	.
C[C@@H]1CN([C@H](C)CO)C(=O)c2cc(-c3ccc(C#N)cc3)cnc2O[C@@H]1CN(C)C(=O)c1cccnc1	.	1	.	-3	0	.
CNCc1cc(Br)c(OCC(=O)Nc2ccccc2OC)c(OC)c1	.	2	73*	5	-2	-3%
CNCc1ccccc1OCc1ccc(F)cc1	.	-3	60*	0	2	-4%
C[C@H](CO)N1C[C@H](C)[C@H](CN(C)Cc2ccc3c(c2)OCO3)Oc2ncc(/C=C/c3ccccc3)cc2C1=O	24[16.7 µM]	5	.	3	0	.
CN(c1ccc(C(=O)O)cc1)S(=O)(=O)c1ccccc1	1	.	52*	.	.	0%
CC(=O)N(C)C[C@H]1Oc2cc(C3=CCCCC3)ccc2S(=O)(=O)N([C@H](C)CO)C[C@H]1C	-4[16.7 µM]	.	.	.	.	.
CC1=NOC(=O)/C1=C\c1ccc(-c2ccc(Cl)c(C(=O)O)c2)o1	-2	-44	84*	-4	31	-7%
CC(=O)N1CCn2c3c(c(=O)c4cc(C)ccc42)CCC31 (configuration not stated)	-4	.	97*	.	.	-1%
CCc1ccc(NC(=O)c2cc(-c3ccc4c(c3)OCO4)on2)cc1	.	-8	87*	-2	-2	1%
O=C(O)c1ccc(CSc2n[nH]c(-c3ccco3)n2)cc1	4	.	108*	.	.	-5%
O=C(CNc1ccc(F)cc1)N/N=C/c1c(O)ccc2ccccc12	.	-36	70*	-1	3	1%
O=C(NC(c1ccc(-c2ccccc2)cc1)c1cnccn1)C1CCN(Cc2ccc(Cl)c(Cl)c2)CC1 (configuration not stated)	0	-9	1	1	-4	.
Cc1cccc(NC(=O)C2CCN(C(=O)NCc3ccccc3)CC2)c1C	-3	-5	66*	-2	1	0%
COc1ccc(NC(=O)N2C[C@@H](O)COC[C@@H]3O[C@@H](CC(=O)N4CCN(C)CC4)CC[C@H]32)cc1	7[16.7 µM]	0	.	-2	1	.
SMILES	miR122 inh	RAD52 inh	NSD2 inh	MLL AF4-AF9 inh	Casp6 inh	AlphaScreen art
CCSc1nc(-c2ccco2)ccc1C#N	-4	.	0	.	.	.
Cc1cccc(-n2c3nc(=O)[nH]c(=O)c-3cc3cc([N+](=O)[O-])ccc32)c1	-1	-5	58*	-12	9	-6%
COc1ccc(-c2ccc3c(c2)[C@H]2[C@H](CCN2C(=O)C2CCCCC2)[C@H](CO)N3C)cc1	14[16.7 µM]	6	.	-2	-4	.
CCc1ccc(O)c(N=Cc2ccccc2O)c1	2	-15	.	3	0	.
COc1ccc(C2C(C(=O)/C=C/c3ccco3)=C(O)C(=O)N2CCN2CCOCC2)cc1OC (configuration not stated)	-5	-83	72*	3	-1	-1%
COc1ccccc1-c1ccc([C@H]2[C@@H](CO)N(C(=O)NC3CCCC3)[C@H]2C#N)cc1	.	-4	.	-1	3	.
CO[C@@H]1CN(C)C(=O)c2cc(NC(=O)Nc3ccccc3F)ccc2OC[C@@H](C)N(Cc2ccccc2C(=O)O)C[C@@H]1C	.	-7	.	-1	-1	.
Cc1cccc(N(CC(=O)NC(C)(C)C)C(=O)CS(=O)CC(=O)Nc2ccc3c(c2)OCO3)c1 (configuration not stated)	.	-3	52*	0	1	3%
CO[C@@H]1CN(C)C(=O)c2cc(NC(=O)C3CCOCC3)ccc2OC[C@H](C)N(CC2CC2)C[C@H]1C	.	1	.	-5	-2	.
CCOC(=O)c1c2c(n(Cc3ccccc3)c1C)C(=O)C(=O)c1ccccc1-2	.	-4	63*	5	12	9.3µM*
O=[N+]([O-])c1ccccc1-c1ccc(C(=S)N2CCCC2)o1	6	1	65*	10	11	-9%
COc1cc(/C=C/c2nc3ccccc3c(=O)[nH]2)cc(Cl)c1O	-2	-28	82*	-1	6	-6%
O=C(O)c1cccc(NC2=C(Cl)C(=O)c3ccccc3C2=O)c1	-9	-9	99*	-3	25	-4%
O=C(CSc1nc2ccccc2[nH]1)Nc1nc(-c2cccc(Br)c2)cs1	.	-32	-1	1	1	.
COCC(=O)N1[C@H](C(=O)NCc2ccccc2Cl)[C@@H](CO)[C@@H]2Cn3c(cccc3=O)[C@@H]21	.	-2	.	-1	1	.
CNS(=O)(=O)c1cc(NC(=O)CCCNC(=O)c2ccc(Cl)cc2)ccc1C	.	-16	67*	7	-3	-6%
COc1ccc(NC(=O)N(C)C[C@@H]2Oc3c(NC(=O)CCCCCC(=O)Nc4ccccc4N)cccc3C(=O)N([C@H](C)CO)C[C@H]2C)cc1	.	2	.	3	1	.
COc1ccc(Cc2ccccc2C(=O)O)cc1	.	-10	50*	-4	-2	1%
COc1cccc(NS(=O)(=O)c2ccc3c(c2)NC(=O)C(C)C(=O)N3)c1 (configuration not stated)	4	-2	.	-5	-1	.
COC1=C(N)C(=O)c2nc(C)ccc2C1=O	-2	-23	189*	11	56*	-1%
COCCNC(=O)c1ccc(C)c(S(=O)(=O)Nc2ccc(C)cc2)c1	?	-5	27	2	1	.
